# Screening data deposited in PubChem by National Center for Advancing Translational Sciences (NCATS).
# SARS PLP yeast: blocks SARS-CoV papain-like protease in a yeast assay; S. cerevisiae expressing SARS-CoV PLpro, growth rescue; Potency, µM (titrated, usually from 32.9 µM), without a hit: top-dose activity, positive = growth rescue, hits mostly activators; hit rate 0.19% among 330,000; AID 485353; calls by dose curve; further: 0% is about no effect; nearly all actives have a fitted effect of over 55% in size
# AMA1-RON2 inh: inhibitors of Plasmodium falciparum AMA1-RON2 interaction; hit rate 0.2% among 360,000; AlphaScreen AMA1-biotinylated RON2 peptide binding; AID 720542; Potency, µM (doses to about 58.2 µM), without a hit: at the top dose activity change, negative = inhibition, usual class: inhibitors;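 further: 0% = vehicle wells and -100% = peptide control; nearly all actives have a fitted effect of over 45% in size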
#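 AMA1 (3D7) with his tag at 25 nM final met compounds first, then biotinylated RON2 peptide at 25 nM; detection used donor plus acceptor beads, 10 µg/mL apiece, read by AlphaScreen after 30 min at room temperature.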
# Pf growth 48h: P. falciparum growth inhibition at 48 hours (one generation). hit rate 5.9% among 310,000. P. falciparum luciferase growth in erythrocytes, 48 h. Potency, µM (titrated, usually from 28.7 µM), inactives show at the top dose activity change, negative = inhibition, usual class: inhibitors; further: on the % scale 0 is the no-effect control and ±100 the full control effect
#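 Read-out is firefly luciferase luminescence from an integrated reporter in P. falciparum, so falling signal marks reduced parasite growth. Infected erythrocytes were at 2% hematocrit and 0.1% parasitemia (final) in Albumax-supplemented RPMI 1640.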
# Pf growth 96h: P. falciparum growth inhibition at 96 hour, primary screen for plastid delayed-death inhibitors; P. falciparum luciferase reporter growth, 96 h; Potency, µM (top dose mostly 28.7 µM), inactives show at the top dose activity change, negative = inhibition, actives largely listed as inhibitors; hit rate 6.9% among 320,000; further: on the % scale 0 is the no-effect control and ±100 the full control effect
#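 Readout is luminescence from an integrated firefly luciferase in P. falciparum. Red cells, 2% hematocrit and 0.05% parasitemia final, were cultured with compound through two parasite generations (96 hours) at 37 C, 5% CO2.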
# Active calls of the source: *; ? = inconclusive; . = no result shown; [ ] = remark or other dose. Sampled rows, rich in hits. Any-hit rate of the full collection: about 9.4%. Unless noted, the call rests on the fitted dose curve; in most records, active means well fitted curve in the direction sought with a large enough effect; inconclusive means small, poorly fitted or top-dose-only effect, or another doubt; inactive means no such curve, though single readings can be large; an effect the other way counts as inactive or inconclusive. Potency means the concentration at half of the fitted maximal effect.
SMILES,SARS PLP yeast,AMA1-RON2 inh,Pf growth 48h,Pf growth 96h
CCN1C(=O)[C@H]2[C@@H](c3ccc(-c4ccc(F)cc4)cc3)N[C@@](CC(C)C)(C(=O)OC)[C@H]2C1=O,4%,31%,10µM*,5.2µM*
CC1CC(=O)c2ccccc2C1C (centres undefined),.,0%,.,.
CCC(c1nnnn1-c1c(C)cccc1C)N1CCN(CC)CC1 (centres undefined),.,0%,.,.
COC(=O)N1C/C=C\C(c2ccc(OC)cc2)N(Cc2ccc(F)cc2)C(=O)C1 (centres undefined),-3%,69%,?,?
O=C1CN(C(=O)CSc2nc3cc(Cl)ccc3c(=O)n2Cc2ccccc2)c2ccccc2N1,7%,51%,3.3µM*,?
CCCCOc1ccc(C(=O)N/C(=C\c2cccc([N+](=O)[O-])c2)C(=O)OCCC)cc1,6%,-4%,?,1.7µM*
CCC(=O)Nc1ccc(S(=O)(=O)Nc2c(C)nc3nc[nH]n3c2=O)cc1,-1%,7%,-6%,10µM*
CCN(CC)c1ccc(NC(=O)COc2ccccc2C#N)cc1S(=O)(=O)Nc1ccccc1OC,-7%,-8%,1.7µM*,9.3µM*
COc1ccc(C=C(C(C)=O)C(=O)c2ccccc2)cc1,.,7%,.,.
Cc1ccc(C)n1-n1cnc2sc3c(c2c1=O)CCCCC3,-8%,-3%,.,?
CSc1ncc(Cl)c(C(=O)Nc2ccccc2[N+](=O)[O-])n1,2%,11%,66%,9.3µM*
O=C(CCCN1C(=O)/C(=C/c2cccs2)SC1=S)NNC(=O)c1ccncc1,0%,94%,-26%,-2%
CCOC(=O)[C@]12CCCC=C1N(Cc1ccc(Cl)cc1Cl)C(=O)[C@H](CC(=O)NCCc1ccccc1OC)C2,.,-22%,.,.
COc1ccc(CCNC(=O)CCn2c(=O)oc3ccccc32)cc1,-3%,8%,3%,-18%
CN1CCN(C(=O)c2cnn3c(C(F)(F)F)cc(-c4ccc5c(c4)OCO5)nc23)CC1,0%,-7%,-25%,-28%
O=C(O)c1cccc([N+](=O)[O-])c1C(=O)Nc1nc2ccccc2s1,1%,-2%,10%,47%
Cc1cccc(C)c1NC(=O)CN(C)C(=O)c1cccc(S(=O)(=O)N2CCN(c3ccc(F)cc3)CC2)c1,-3%,-14%,17µM*,?
Cc1occc1-c1nnc(SCC(=O)Nc2ccccc2)n1CCc1ccccc1,-3%,-6%,?,-11%
C[N+]1(CC(=O)OCCCC2CCCCC2)CCCC1,-1%,-11%,?,?
N=c1c(C(=O)NCc2ccc3c(c2)OCO3)cc2c(=O)n3ccccc3nc2n1Cc1cccnc1,1%,-7%,10µM*,3%
CC1CCCN(C2=NC(=O)/C(=C/c3cn(-c4ccccc4)nc3-c3cccc(S(=O)(=O)N(C)C)c3)S2)C1 (centres undefined),2%,-3%,?,1.7µM*
Oc1ccccc1/C=N/Nc1ccnc(SCc2ccccc2)n1,6%,65%,10µM*,1.9µM*
CCCSC1=C(C#N)C(c2ccccc2OCC)CC(=O)N1 (centres undefined),1%,2%,?,5.2µM*
COc1cc(/C=C2/C(=N)N3C(=NC2=O)SN=C3S(=O)(=O)C(C)C)ccc1OC(=O)c1ccco1,8%,2%,-1%,?
CCNC(=O)N(CCOC)CC1CCCN(C2Cc3ccccc3C2)C1 (centres undefined),0%,-1%,-7%,?
SMILES,SARS PLP yeast,AMA1-RON2 inh,Pf growth 48h,Pf growth 96h
CC1CCCN(S(=O)(=O)c2ccc(Br)s2)C1 (centres undefined),13%,12%,-27%,7%
COc1ncnc2c1oc1nc(CC(C)C)c3c(c12)CCCC3,-2%,-11%,11%,31%
CCCCNC(=O)CSc1nnc(-c2ccc(S(=O)(=O)N3CCCC3)cc2)n1C,6%,-5%,?,17%
O=S(=O)(c1cnc[nH]1)N1CCc2ccccc21,?,16%,-12%,8.3µM*
O=C(CN1CCC(NC(=O)c2ccccc2F)CC1)NCc1ccc(F)cc1,6%,22%,13µM*,.
CC1=C(C(N)=O)C(c2ccccn2)n2nc(-c3ccccc3Cl)nc2N1 (centres undefined),0%,3%,4%,10µM*
c1coc(CNc2nc(N3CCCCC3)nc3ccccc23)c1,-5%,-5%,6.6µM*,.
COc1ccccc1C(=O)O/N=C(/c1ccncc1)c1ccc([N+](=O)[O-])cc1,1%,1%,?,5.2µM*
Cc1ccc(-c2c(C(=O)N/N=C/c3ccco3)nnn2-c2nonc2N)cc1,15%,77%,?,?
CCc1ccccc1Nc1nn2c(=O)c3ccc(C(=O)NCCCOC(C)C)cc3nc2s1,0%,.,13µM*,?
Cc1nn(Cc2ccc(Cl)cc2)c(C)c1NC(=O)CSc1n[nH]c(C)c1[N+](=O)[O-],3%,7%,-12%,13µM*
Cc1cc(C)n2c(NCc3ccccc3)c(CCc3ccccc3)nc2n1,.,12%,.,.
Cc1ccc(N2CC(C(=O)OCc3ccccc3F)CC2=O)cc1 (centres undefined),-17%,-1%,16%,.
NC(=O)C1Cc2ccccc2CN1C(=O)c1nn(Cc2ccccc2)c(=O)c2ccccc12 (centres undefined),2%,-8%,9.3µM*,5.9µM*
O=C(Nc1ccccc1CC[N+](=O)[O-])N1CCN(c2ccccc2)CC1,0%,-23%,10µM*,12µM*
CN(C(=O)c1ccncc1)C1CCCN(Cc2ccccc2F)C1 (centres undefined),-7%,-2%,91%,?
CCCN(CCC)CCNC(=O)c1cc2c(-c3ccccc3F)nn(C)c2s1,-2%,5%,3.3µM*,1%
Cc1ccc(-c2cc(C(=O)N3CCN(c4ccc(O)cc4)CC3)c3ccccc3n2)cc1,-12%,-14%,.,.
CCN(CC(O)CON=C1c2ccccc2-c2ccccc21)S(=O)(=O)c1ccc(Cl)cc1 (centres undefined),-11%,9%,?,?
COc1ccc(-c2nc3ccccc3c(=O)n2NC(=S)N(C)C)cc1,-15%,-4%,-3%,62%
CCc1ccc(C(O)(CC(C)C)C(CN2CCOCC2)c2ccccc2)cc1 (centres undefined),-7%,?,?,-2%
COc1ccc2nc(SCC(=O)NCc3ccccc3)[nH]c2c1,-9%,12%,10%,?
COC(=O)C(CCSC)NC(=O)C(NC(=O)C1CCC(C)CC1)C(C)C (centres undefined),-5%,0%,18%,2.3µM*
COc1ccc(-c2cccc([C@H]3[C@@H]4C=CC[C@@H](C)[C@@H]4C(=O)N3Cc3ccccc3)c2)cc1,6%,-16%,.,.
CCOc1ccc(NC2c3ccccc3C(=O)N2c2ccc(Cl)cn2)cc1 (centres undefined),14%,-2%,32%,-63%
CCn1nc(C)c(CN2CCN(Cc3cccc(OC)c3)C(CCO)C2)c1C (centres undefined),0%,-14%,-3%,12µM*
C[n+]1cccc2cccc([O-])c21,-1%,?,3.3µM*,?
